From PubChem BioAssay
This is a sample that favours compounds with a hit; in the whole collection about 6.5% have one here.
FMDV inh: foot and mouth disease virus antiviral activity; 410,000 compounds, 1.2% hits; FMDV antiviral cell-based qHTS; AID 1159524; Potency, µM (titrated, usually from 57.9 µM), hits mostly inhibitors; calls by dose curve; tested in HEK293T cells; note: read-out not given here; nearly all actives have a fitted effect of over 45% in size
HCMV inh: inhibitors of human cytomegalovirus. AID 1259415. activity change, negative = inhibition, % at 57.5 µM. HFF cells, HCMV-luciferase reporter, 72 h; hits give low values. 410,000 compounds, 4.5% hits; in the data active = activity change below about -60%; inconclusive = no clear call, values can overlap the other calls; inactive = above about -39%
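Luciferase read-out from HCMV-luciferase-infected HFFs (MOI 1 PFU/cell) 72 h post infection at 37C; compounds added after 16 h cell attachment; activity normalized between buffer-only basal and Salinomycin (10uM) inhibitor controls.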
MARV entry inh: Marburg virus entry inhibition; Marburg virus pseudotyped entry inhibition, cell reporter; Potency, µM (highest dose often 37.8 µM), most hits filed as inhibitors; 300,000 compounds, 1.8% hits; AID 540276; calls by dose curve; tested in HEK293 cells
VACV mCherry inh: inhibitors of vaccinia virus infection (mCherry reporter signal) | AID 720579 | 310,000 compounds, 0.63% hits | Vaccinia virus mCherry reporter infection, fluorescence | Potency, µM (highest dose often 36.5 µM), most hits filed as inhibitors; calls by dose curve; tested in A549 cells; note: nearly all actives have a fitted effect of over 35% in size
Vaccinia Venus: vaccinia inhibition (Venus reporter); Vaccinia virus Venus reporter expression, fluorescence; Potency, µM (highest dose often 36.5 µM), usual class: inhibitors; 330,000 compounds, 0.46% hits; AID 720580; calls by dose curve; tested in A549 cells; note: nearly all actives have a fitted effect of over 30% in size
Lassa entry inh: Lassa virus entry inhibition | 300,000 compounds, 1.2% hits | Lassa virus pseudotype entry inhibition, cell reporter | AID 540256 | Potency, µM (top dose mostly 37.9 µM), hits mostly inhibitors; calls by dose curve; tested in HEK293 cells; note: nearly all actives have a fitted effect of over 50% in size
Hits are given with their value.

Cc1ccc(C(=O)NNC(=O)CCCN2C(=O)/C(=C/c3ccccc3Cl)SC2=S)cc1 was read as FMDV inh inconclusive, HCMV inh inconclusive, MARV entry inh 11µM, VACV mCherry inh inactive, Vaccinia Venus inactive and Lassa entry inh inconclusive.
Screening NC(c1csc(Nc2ncccn2)n1)C1CCCCC1 (configuration not stated) returned FMDV inh inactive, HCMV inh inactive, VACV mCherry inh inactive and Vaccinia Venus inconclusive.
`CCOc1ccc(CCNC(=O)CN2C(=O)COc3ccc(S(=O)(=O)N4CCC(C)CC4)cc32)cc1` gave FMDV inh inactive, HCMV inh inactive, MARV entry inh inactive, VACV mCherry inh inactive, Vaccinia Venus inactive and Lassa entry inh inactive.
`N#Cc1c(NC(=O)CS(=O)(=O)c2ccc(Cl)cc2)sc2c1CCCCC2` gave FMDV inh inactive, HCMV inh inconclusive, VACV mCherry inh inactive, Vaccinia Venus inactive and Lassa entry inh inactive.
Screening CC(C)(CO)NCc1ccccc1OCC(=O)Nc1ccccc1 returned HCMV inh inactive, MARV entry inh inactive, VACV mCherry inh inactive, Vaccinia Venus inactive and Lassa entry inh inactive.
`Cc1ccc2[nH]c(C(=O)N3CCc4c(cnc(C)c4CNC(=O)c4ccccc4F)C3)cc2c1` gave FMDV inh inactive, VACV mCherry inh inactive and Vaccinia Venus inactive.
`Cc1ccc(C)c(N2CCN(c3ncnc4c3nc3n4CCCC3)CC2)c1` gave FMDV inh inconclusive, HCMV inh inactive, VACV mCherry inh inactive, Vaccinia Venus inactive and Lassa entry inh inactive.
For Cc1cc(Cl)ccc1OCC(=O)NC(=S)Nc1ccccc1N1CCOCC1 the results were FMDV inh inactive, HCMV inh inactive, MARV entry inh inactive, VACV mCherry inh inactive, Vaccinia Venus inactive and Lassa entry inh inconclusive.
`Cc1cc(C)n(-c2nnc(Nc3ccc(C(C)C)cc3)c3ccccc23)n1` gave FMDV inh inactive, HCMV inh inactive, VACV mCherry inh inactive, Vaccinia Venus inactive and Lassa entry inh inactive.
Screening CCOC(=O)Cc1ccc(NC(=O)n2ncc3c(C)cccc32)cc1 returned FMDV inh inactive, HCMV inh -74, MARV entry inh inactive, VACV mCherry inh inactive and Vaccinia Venus inactive.
Screening Brc1ccc(-c2csc3ncnc(-n4nnc5ccccc54)c23)cc1 returned FMDV inh inconclusive, HCMV inh -67.8, MARV entry inh 12.6µM, VACV mCherry inh inactive, Vaccinia Venus inactive and Lassa entry inh inconclusive.
COC(=O)C1=C(C)N=C2S[C@H](C)C(=O)N2[C@@H]1c1cccc(F)c1 was read as MARV entry inh inactive.
For Cn1cnc([N+](=O)[O-])c1S(=O)(=O)c1cccc(Cl)c1 the results were FMDV inh 25µM, HCMV inh inactive, MARV entry inh inactive and Lassa entry inh inactive.
`COc1cccc(CNC(=O)Cn2c(=O)n3nc(-c4cccc(C)c4)nc3c3ccccc32)c1` gave FMDV inh inactive, HCMV inh inactive, VACV mCherry inh inactive, Vaccinia Venus inactive and Lassa entry inh inactive.
`CCSc1nsc(NC(=O)Nc2cccc(F)c2)n1` gave FMDV inh inconclusive, HCMV inh -97.9, MARV entry inh inconclusive, VACV mCherry inh inactive, Vaccinia Venus inconclusive and Lassa entry inh inconclusive.
For Cc1ccc(-n2nnnc2SCC(=O)c2cc(C)n(-c3cc(C)on3)c2C)c(C)c1 the results were HCMV inh inactive, MARV entry inh inactive, VACV mCherry inh inconclusive, Vaccinia Venus inactive and Lassa entry inh 1.46µM.
Screening Nc1nc(=S)c2snnc2[nH]1 returned VACV mCherry inh inactive and Vaccinia Venus inactive.
`CC(=O)Nc1ccc(-c2nccc3[nH]nc(-c4cccc(C(F)(F)F)c4)c23)cc1` gave HCMV inh -102.
Screening O=C(CCCn1c(=O)c2cccn2c2ccccc21)Nc1cccc(Cl)c1 returned FMDV inh inactive, HCMV inh -69.9, VACV mCherry inh inactive, Vaccinia Venus inactive and Lassa entry inh inconclusive.
CCOC(=O)c1nn(-c2ccc(Br)cc2)cc1C(=O)c1cccc2ccccc12 was read as FMDV inh inactive, HCMV inh inactive, MARV entry inh 5.8µM and Lassa entry inh inconclusive.
For O=C1c2cccc3c(O)ccc(c23)C(=O)N1c1ccc(Cl)cc1 the results were FMDV inh 12.6µM, HCMV inh -71.9, MARV entry inh inactive, VACV mCherry inh inactive, Vaccinia Venus inactive and Lassa entry inh inconclusive.
Screening O=C(NC(=S)Nc1ccccc1Br)C1CC1 returned FMDV inh inactive and HCMV inh inactive.
For CCc1ccc(-n2nc(C)c3c(C(=O)Nc4cc(OC)cc(OC)c4)cc(C)nc32)cc1 the results were FMDV inh inactive, HCMV inh inactive, VACV mCherry inh inactive, Vaccinia Venus inactive and Lassa entry inh inconclusive.
For CCCCC[C@H]1C[C@@H](CC#CCN2CCOCC2)C(=O)O1 the results were MARV entry inh inactive.
CCCN1C(=O)c2ccccc2NC1c1ccc(OC)c(COc2ccc([N+](=O)[O-])cc2)c1 (configuration not stated) was read as VACV mCherry inh inactive and Vaccinia Venus inactive.
Cc1ccc(-n2c(-c3ccccc3)cc(/C=N/NC(=O)CC#N)c2-c2ccccc2)cc1 was read as HCMV inh inactive.
Screening CCC(CC)C(=O)Nc1ccccc1C(=O)OCc1cc(=O)n2nc(C3CCCCC3)sc2n1 returned FMDV inh inactive, HCMV inh inactive, VACV mCherry inh inactive, Vaccinia Venus inactive and Lassa entry inh inactive.
Screening O=C(c1cc2nc(-c3ccccc3)cc(C(F)(F)F)n2n1)N1CCN2CCCC2C1 (configuration not stated) returned FMDV inh inactive, HCMV inh inactive, MARV entry inh inactive, VACV mCherry inh inactive, Vaccinia Venus inactive and Lassa entry inh inconclusive.
For N=C1S/C(=C\c2ccco2)C(=O)N1c1nccs1 the results were FMDV inh inactive, HCMV inh -115, VACV mCherry inh inconclusive and Vaccinia Venus inactive.
`COc1ccccc1NC(=O)COc1ccc(Br)cc1CNC1CCCC1` gave FMDV inh inactive, HCMV inh inactive, MARV entry inh 5.6µM, VACV mCherry inh inactive and Vaccinia Venus inactive.
`CCC(=O)Nc1ccc2nc(SCCOc3cccc(C)c3)sc2c1` gave FMDV inh inactive, HCMV inh -63.5, MARV entry inh inactive, VACV mCherry inh inactive, Vaccinia Venus inactive and Lassa entry inh inactive.
